Source: PubChem BioAssay (NCI)
Compounds without any hit were thinned out: in the full panel of roughly 83,000, 20% have a hit.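 The test compound was applied at a single concentration to cells in 96-well plates for 48 hours, and percent growth was recorded.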 Unmarked numbers belong to inactive results. The source made the active and inactive calls. How the source made its calls: active means growth percent below 10; inactive means the rest.

test system: MDA-MB-468 breast; experiment: NCI-60 one-dose screen, 48 h (100 = growth as untreated, 0 = no growth, -100 = all killed); settings: 10 µM unless noted

SMILES	growth
CCCCC/C=C/CCC(=O)N[C@H]1[C@H](Oc2c3cc4cc2Oc2ccc(cc2Cl)[C@@H](O[C@@H]2O[C@H](CO)[C@@H](O)[C@H](O)[C@H]2NC(C)=O)[C@@H]2NC(=O)[C@H](NC(=O)[C@@H]4NC(=O)[C@H]4NC(=O)[C@@H](Cc5ccc(c(Cl)c5)O3)NC(=O)[C@@H](N)c3ccc(O)c(c3)Oc3cc(O)cc4c3)c3ccc(O)c(c3)-c3c(O[C@H]4O[C@H](CO)[C@@H](O)[C@H](O)[C@@H]4O)cc(O)cc3[C@H](C(=O)O)NC2=O)O[C@H](CO)[C@H](O)[C@@H]1O	110%
O=C(Nc1ccncc1)C(=O)c1cn(S(=O)(=O)c2ccc(Br)cc2)c2ccccc12	6.9% (active)
CC[C@@H]1C(=O)N(C)c2cnc(Nc3ccc(C(=O)NC4CCC(N5CCN(CC6CC6)CC5)CC4)cc3OC)nc2N1C(C)C (stereo not given in full)	-54.1% (active)
O=[N+]([O-])c1cnc(Sc2ccncn2)s1	-63.7% (active)
c1ccc(-c2nc3ccccc3s2)cc1	96.4%
NC1(c2ccc(-c3nc4ccn5c(=O)[nH]nc5c4cc3-c3ccccc3)cc2)CCC1	-32.4% (active)
N#CCC1=NC(c2cccs2)=Nc2ccccc2S1	82.2%
N#CN1CC[C@H](C(=O)Nc2ncc(-c3ccncc3)s2)C1	-35.7% (active)
COc1ccc(NC(=O)CSc2oc(-c3ccccc3)nc2S(=O)(=O)c2ccc(Cl)cc2)c(OC)c1	57.8%
COc1ccccc1S(=O)(=O)Nc1ccc2c3c(cc(-c4ccoc4)nc13)C(=O)N2C	39.7%
